Among the data in PubChem BioAssay AID743245 (National Center for Advancing Translational Sciences (NCATS), 2014) are Potency values, retold here.

SMILES strings stand for the structures. The list shows a part of the results. Records with an inconclusive call do not appear. Activity calls are given as the source filed them. The call rests on the fitted dose curve; in most records, active means well fitted inhibition curve with a large enough effect; inconclusive means small, poorly fitted or top-dose-only effect; inactive means flat fitted curve, though single readings scatter.

The target of the test is ATP-dependent Clp protease proteolytic subunit (Bacillus subtilis (strain 168)) (UniProt P80244). The experiment in a line: qHTS Assay for Activators of ClpP: Hit Validation of Inhibitors. Further: nearly all actives have a fitted effect of over 70% in size. The note with it: purified B. subtilis ClpP, FRET-FV substrate cleavage, 20 min; series mostly up to 57.5 µM. The text has this: The Clp protease proteolytic subunit (ClpP) is the core unit of the Clp complex belonging to the peptidase family S14 that hydrolyzes protein into small peptides in the presence of ATP and magnesium. It is ubiquitously expressed and is the major protease in bacteria. […] Unlike common antibiotics that simply interfere with the essential enzyme activity, ADEP binding activates the ClpP core in the absence of the regulatory Clp-ATPases leading to uncontrolled proteolysis and eventually cell death. Activators binding to the docking site on ClpP can also block formation of the ClpXP and ClpA/C-P holoenzyme complexes interfering with the normal biological functions of ClpP and thus have the potential to become new anti-microbials. To identify activators of ClpP, a FRET based quenching reversal assay was developed using a purified B. subtilis ClpP and a decapeptide substrate (FRET-FV). The FRET-FV is tagged with a fluorescent molecule amino benzoic acid (donor) at the N-terminus and a nitrotyrosine quencher (acceptor) at the C-terminus. FRET-FV cleaves upon activation of ClpP with ADEP treatement and reverses the quenching effect of the nitrotyrosine causing an increase in fluorescence emission signal at 430nm. This assay was used to screen the Molecular Libraries Small Molecule Repository (MLSMR). NIH Molecular Libraries Probe Production Centers Network [MLPCN] NIH Chemical Genomics Center [NCGC] MLPCN Grant: MH095569 Assay Submitter (PI): Michael Maurizi, National Cancer Institute
Sequence of ATP-dependent Clp protease proteolytic subunit (Bacillus subtilis (strain 168)) (P80244 whole entry, looked up): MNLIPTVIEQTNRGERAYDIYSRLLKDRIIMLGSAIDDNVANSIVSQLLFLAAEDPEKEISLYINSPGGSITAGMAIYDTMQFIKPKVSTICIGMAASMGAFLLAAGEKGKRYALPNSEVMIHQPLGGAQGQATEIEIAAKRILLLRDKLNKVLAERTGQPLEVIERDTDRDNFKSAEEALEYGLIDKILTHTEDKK
Two and a half microL/well of purified enzyme solution (final concentrations 10 microg/mL B. subtilis ClpP in 100 mM Tris/HCl pH8, 100 mM KCl, 0.05% low protease BSA, 2.5% glycerol, 0.01% Tween-20 buffer) was dispensed into 1536-well assay plates (Greiner, black solid, medium-binding plates) with Aurora Discovery BioRAPTR Flying Reagent Dispenser (FRD, Beckton-Dickenson). Compound solution (23 nL) was transferred to the assay plate using Kalypsys pin tool equipped with a 1536-pin tool. One and a half microL/well substrate solution (final concentrations 3 microM FRET-FV substrate in 100 mM Tris/HCl pH8, 100 mM KCl, 0.05% low protease BSA, 2.5% glycerol, 0.01% Tween-20 buffer) was then added for a total of 4 microL final reaction volume. FRET signals at time 0 and after 20 min room temperature incubation were obtained using the PerkinElmer Envision plate reader with 320nm excitation and 430nm emission filters. Delta FRET value (Time 20 - Time 0) was calculated and normalized to the delta FRET value of positive control ADEP (5.8 microM final concentration) and negative control DMSO and no enzyme wells.
A general note: Quantitative high-throughput screening tests each substance at several concentrations.
On to `COc1cc2[nH]c(=O)n(Cc3ccc(C(=O)NCc4ccc(C)cc4)cc3)c(=O)c2cc1OC`, for which the Potency result was “inactive”.
For the molecule `O=C(Nc1ccc2oc(-c3ccc4ccccc4c3)nc2c1)c1cccs1`, the Potency was 10.9 µM (active).
Next, `Cc1cccc(-c2oc3ccc(-c4ccc5c(c4)OCO5)cc3c2C#Cc2cncn2C)c1`: 24.3 µM (active); `CCCCn1c(=O)c2oc3ccccc3c2n(CC(=O)Nc2ccccc2OC)c1=O`: “inactive”.
As for `CC(C)n1c(-c2cccs2)nc2ccccc21`, the Potency is 21.7 µM (active).
Next, `Cc1nc2sc(C)c(C)n2c(=O)c1S(=O)(=O)NCCc1ccc(Cl)cc1`: 24.3 µM (active); `Cc1cccc(NC(=O)c2nnn(CC(=O)Nc3ccc(C(C)C)cc3)c2N)c1C`: “inactive”; `CCN(CCCNC(=O)c1cc2c(=O)n(CC)c3ccccc3c2s1)Cc1ccccc1`: “inactive”.
Take `COc1ccccc1CNC(=O)c1ccccc1NC(=O)c1nsc2ccccc12`: the Potency was 24.3 µM (active).
Next, `COc1ccc(CNC(=O)COC(=O)CCS(=O)(=O)c2ccc(C)cc2)cc1OC`: “inactive”; `CCOc1ccc(-c2nnc(-c3ccco3)o2)cc1`: 21.7 µM (active).
For `CN(C(=O)c1cc2c(=O)n3ccccc3nc2s1)C1CCCCC1`, the Potency was 13.7 µM (active).
Next, `CCOC(=O)N1CCN(C(=O)c2ccc3nc4cc(Cl)ccc4c(=O)n3c2)CC1`: 27.3 µM (active).
With `CCOc1ccc(-c2cc(C)n3nc(C(=O)Nc4ccc(C)c(C)c4)cc3n2)cc1`, the Potency entry is “inactive”.
As for `CCCCN(C)c1ccc([N+](=O)[O-])cc1`, the entry is “inactive”; as for `Fc1cc(F)c2nc(Nc3nc4c(F)cccc4s3)sc2c1`, 4.85 µM (active).
As for `COc1ccc(CCNC(=O)c2ccc3c(c2)sc2nc(-c4ccc(C)cc4)cn23)cc1OC`, the Potency is 27.3 µM (active).
Next, `COc1ccccc1NC(=O)c1oc2ccccc2c1NC(=O)COc1ccccc1OC`: 21.7 µM (active).
